# Screen size: about 330,000 compounds; about 1,700 (0.52%) were called active.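 How the source made its calls: active means GFP response versus DMSO above a set limit, roughly screen mean plus 3 SD (cut at about 180% in these data); inconclusive means fewer than 70 cells counted for a yeast strain; inactive means the rest.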 This excerpt belongs to a sample that is enriched for actives.
# Experiment: TOR pathway GLN3 branch reporter MEP2-GFP changes – S. cerevisiae, multiplex flow cytometry, MLPCN library, primary screen (AID 2016);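 further: median GFP fluorescence of the barcode-gated MEP2-GFP cells per well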
# Settings: S. cerevisiae MEP2-GFP strain, 3 h, at 10 µM, hits give high values, 100% = DMSO control level
row,SMILES,GFP response vs DMSO
1,O=S(=O)(NCC1CN(S(=O)(=O)c2ccc3c(c2)OCCO3)C1)c1c(F)cccc1F,103% (inactive)
2,Cc1ccc(-n2cc3ccc([N+](=O)[O-])cc3n2)cc1,98.2% (inactive)
3,COc1ccc(CN2CCn3ncc(C(=O)Nc4ccc(Cl)cc4Cl)c3C2=O)cc1,107% (inactive)
4,Cc1nc2c(ncn2-c2ccccc2)c(=O)n1NC(=O)CN1CCCC1,194% [may fluoresce violet] (active)
5,CC(=O)N(C)c1ccc(NC(=O)C(F)(F)F)cc1,100% (inactive)
6,N#CC(C#N)=CN=c1ccn(Cc2ccc(Cl)cc2Cl)cc1,107% (inactive)
7,COC(=O)C(C)n1cnc2c(nnn2-c2ccc(F)cc2)c1=O (stereo not drawn),95.3% (inactive)
8,Cc1cccc(NC(=O)c2cccc(C(=O)Nc3cccc(C)c3C)n2)c1C,181% [may fluoresce violet] (active)
9,CCOC(=O)c1cnc(SCC(=O)NCc2ccco2)nc1N,222% (active)
10,N#CCCN1CCN(S(=O)(=O)c2ccc(S(=O)(=O)NC3CCCCC3)cc2)CC1,107% (inactive)
11,Cc1ccc(C(=O)N/C(=C/C=C/c2ccccc2)C(=O)NCc2ccco2)cc1,95.7% (inactive)
12,CCC(C)(C)NC(=O)C(c1cccn1C)N(Cc1ccc(C)cc1)C(=O)Cn1nnc2ccccc21 (stereo not drawn),200% [may fluoresce violet] (active)
13,O=C(NCc1ccccc1Cl)C1CCN(S(=O)(=O)c2cccc3nonc23)CC1,287% [may fluoresce violet] (active)
14,CCc1ccc(S(=O)(=O)N/N=C\c2ccc([N+](=O)[O-])o2)cc1,105% (inactive)
15,COc1ccc(-n2nc(C(=O)NCC(=O)N3CCCCCC3)c3ccccc3c2=O)cc1Cl,107% (inactive)
16,CCOCCn1c(-c2ccccc2)nc2ccccc21,236% [may fluoresce violet] (active)
17,C#CCCOC(=O)N1C2=NC(C(=O)OC)=C(C(=O)OC)[C@@H]3N(C)c4ccc(OC)cc4[C@]23C[C@H]1C(=O)OC,89.3% (inactive)
18,Cc1ccc(S(=O)(=O)Oc2ccc(/C=N/NC(=O)c3c(Cl)cnn3C)cc2)cc1,98.8% (inactive)
19,O=C(Cn1ncc(N2CCCC2)c(Br)c1=O)c1ccc(Cl)cc1,98.2% (inactive)
20,O=C(COc1cc2oc(=O)c3c(c2cc1Cl)CCC3)NCCCN1CCOCC1,113% (inactive)
21,COc1ccc(-c2nc(N)sc2C2(O)C(=O)Nc3c(Br)cc(F)cc32)cc1OC (stereo not drawn),103% (inactive)
22,CCCCCn1c(=O)[nH]c2cc(C(=O)NCCCN3CCCCC3C)ccc2c1=O (stereo not drawn),127% (inactive)
23,CCOC(=O)C1CCN(c2c(Nc3cc(C)cc(C)c3)c(=O)c2=O)CC1,115% (inactive)
24,COc1ccccc1CNC(=O)COn1nnc2ccc(S(=O)(=O)N3CCOCC3)cc21,123% (inactive)

row,SMILES,GFP response vs DMSO
1,C/C(=N\NC(=O)c1cccnc1)c1ccc(-c2ccccc2)cc1,189% [may fluoresce violet] (active)
2,COc1ccc(CNC(=O)CN(C(=O)c2csnn2)c2cnc3ccccc3c2)cc1,102% (inactive)
3,CCOc1cc(N2CCOCC2)c(OCC)cc1NC(=O)COc1cccc(Cl)c1,107% (inactive)
4,CCOC(=O)c1c(CN(C)C)n(-c2ccccc2)c2cc(Br)c(O)cc12,96.5% (inactive)
5,COc1ccc2[nH]c(=O)c(C3c4cc(OC)c(OC)cc4CCN3C(=O)c3ccco3)cc2c1 (stereo not drawn),105% (inactive)
6,CC1CCC(NS(=O)(=O)c2ccc3c(c2)n(C)c(=O)c(=O)n3C)CC1 (stereo not drawn),102% (inactive)
7,COCc1cc(=O)n2[nH]c(C)c(-c3ccccc3)c2n1,97.4% (inactive)
8,Cc1cc(=O)oc2cc(OCC3CC(c4ccccc4Cl)=NO3)ccc12 (stereo not drawn),100% (inactive)
9,Cc1onc(-c2ccccc2)c1C(=O)NNC(=S)NC(=O)c1ccc(F)cc1,176% [may fluoresce violet] (active)
10,C=CCC[C@@H](Cc1ccc(F)cc1)C(=O)O[C@H](CNC(=O)[C@H](CC=C)CC(=O)N(CCO)Cc1ccccc1)c1ccccc1,104% (inactive)
11,O=[N+]([O-])c1ccc(N2CCNCC2)cc1NCc1cccnc1,309% [may fluoresce violet] (active)
12,O=C(c1cc(S(=O)(=O)N2CCOCC2)ccc1Cl)N1CCOCC1,103% (inactive)
13,Brc1ccc(C2CC(c3ccccc3)=Nc3ccccc3N2)cc1 (stereo not drawn),101% (inactive)
14,CCOC(=O)c1sc2nc(C)nc(SCC(N)=O)c2c1C,105% (inactive)
15,COc1ccc2cc1Oc1ccc(cc1)C[C@H]1c3cc(c(OC)cc3CCN1C)Oc1c(O)c(OC)cc3c1[C@H](C2)N(C)CC3,99.2% (inactive)
16,Cc1ccc(F)c(NC(=O)CCOc2ccccc2C)c1,96.5% (inactive)
17,CCCCNC(=O)C1(O)c2ccccc2NC(=O)N1c1ccc(Cl)cc1 (stereo not drawn),108% (inactive)
18,Cc1ccc2c(c1)N(CC(=O)NCCc1ccc(Cl)cc1)C(=O)c1cccnc1O2,110% (inactive)
19,Cn1c(CCC(=O)OCC(=O)NCc2ccccc2Cl)nc(=O)c2ccccc21,99.4% (inactive)
20,COC(=O)CCSc1cc([N+](=O)[O-])cc2c1c(C1OCCS1)nn2-c1ccccc1 (stereo not drawn),107% (inactive)
21,CC(C)(C)C(=O)Nc1ccc(-c2cn3cccnc3n2)cc1,119% (inactive)
22,Cc1cccc(Nc2nc3c(S(=O)(=O)c4ccccc4)nnn3c3ccccc23)c1C,1130% [may fluoresce green] (active)
23,CC1CCN(C(=O)/C(=C\c2ccccc2)NC(=O)c2ccccc2)CC1,106% (inactive)
24,COc1ccc(N2C(=O)CCC(C(=O)N(C)C3CCCCC3)C2c2ccc(OC)c(OC)c2)cc1 (stereo not drawn),99.1% (inactive)

row,SMILES,GFP response vs DMSO
1,Cc1ccc(-c2csc(N(Cc3ccco3)C(=O)c3cccs3)n2)cc1,109% (inactive)
2,CCc1cccc(C)c1NS(=O)(=O)c1cc(Br)cnc1N,105% (inactive)
3,Clc1ccc(CN2CCCCCC2)cc1Cl,111% (inactive)
4,O=C(Nc1cccc2cccnc12)c1cccc(Cl)c1,567% [may fluoresce violet] (active)
5,CCn1c(/C=C/c2ccc([N+](=O)[O-])o2)nc2ccccc2c1=O,304% (active)
6,CCN1/C(=C\c2ccc3ccccc3[n+]2CC)Sc2cc(C)ccc21,1150% [may fluoresce green] (active)
7,CCc1ccccc1NC(=O)CSc1nnc([C@@H](NC(=O)OC(C)(C)C)C(C)CC)o1 (stereo partly drawn),193% [may fluoresce violet] (active)
8,O=C(CN1CCN(C/C=C/c2ccccc2)CC1)Nc1ccc(F)cc1F,100% (inactive)
9,CCOC(=O)N1CCN(C(=O)COc2ccc(Br)cc2)CC1,104% (inactive)
10,COc1ccc(-c2nnn(Cc3nc(N)nc(N4CCCCC4)n3)n2)cc1,107% (inactive)
11,Cc1noc(C)c1CCC(=O)N1CCCC(CO)(Cc2ccccc2)C1 (stereo not drawn),96.4% (inactive)
12,Cc1cccc(C)c1NC(=O)CS(=O)CC(=O)N1CCN(c2ccccc2)CC1 (stereo not drawn),102% (inactive)
13,Cc1cc2cc3c(cc2nc1SCC(=O)Nc1c(C)cccc1C)CCC3,94.7% (inactive)
14,CCCN1C2CCCC1CC(NC(=O)c1cccc(OC)c1)C2 (stereo not drawn),93.2% (inactive)
15,CCOc1ccc(CCNC(=O)C(CC)n2nc(C)n3c(cc4sccc43)c2=O)cc1OCC (stereo not drawn),105% (inactive)
16,COc1ccc(CN2CCCC(C(=O)c3ccc(Cl)cc3)C2)cc1Cn1cncn1 (stereo not drawn),99.8% (inactive)
17,Nc1nc(Sc2ncccc2[N+](=O)[O-])n[nH]1,96.3% (inactive)
18,O=C(Nc1ccc(F)cc1)C1CCCN(S(=O)(=O)c2ccc(-n3cnnn3)cc2)C1 (stereo not drawn),106% (inactive)
19,Nc1nnc(SCC(=O)OCc2ccc(Cl)c(Cl)c2)s1,95.3% (inactive)
20,COc1cc(C(=O)Nc2cc(C(F)(F)F)ccc2N2CCOCC2)ccc1O,106% (inactive)
21,Cc1ccc(C2(c3ccc(C)cc3)NC(=O)N(Cc3c(C)noc3C)C2=O)cc1,91.9% (inactive)
22,C/C(=N\NS(=O)(=O)c1ccc(Cl)cc1)c1ccc(NC(=O)c2ccco2)cc1,102% (inactive)
23,O=S(=O)(NC1CC1)c1ccc(F)c(F)c1,101% (inactive)
24,Cc1noc(C)c1NC(=O)Nc1ccc2c(c1)C(=O)N([C@H](C)CO)C[C@H](C)[C@@H](CN(C)C(=O)Nc1ccc(C(F)(F)F)cc1)O2,103% (inactive)

row,SMILES,GFP response vs DMSO
1,Cc1cc(C)c2c(-c3ccc(F)cc3)c(C#N)c(=O)n(C)c2n1,95.2% (inactive)
2,COc1ccc(C(=O)NC(=S)NNC(=O)c2c(-c3ccccc3)noc2C)cc1,113% (inactive)
3,CCOC(=O)N1CCN(S(=O)(=O)c2ccc(OC)cc2)CC1,98.6% (inactive)
4,Cn1c(COc2ccc(Cl)cc2)nc2ccccc2c1=O,102% (inactive)
5,Cc1ccc(C)c(OCC(=O)N2CCN(C(=O)c3ccco3)CC2)c1,105% (inactive)
6,CCC(Oc1ccccc1)C(=O)NCc1cccnc1 (stereo not drawn),101% (inactive)
7,CN(C)S(=O)(=O)c1cc(C(=O)Nc2ccn(C)n2)c(Cl)cc1Cl,7710% [may fluoresce green] (active)
8,CCOC(=O)C(CC)Sc1ncnc2c1nnn2-c1ccc(F)cc1 (stereo not drawn),191% (active)
9,CC(=O)C1=C(C)NC(=O)NC1c1ccc2c(c1)OCO2 (stereo not drawn),179% [may fluoresce violet] (active)
10,COc1ccc(CSc2nnnn2-c2ccc(C(=O)O)cc2)cc1,114% (inactive)
11,CCOC(=O)c1c(CN2CCOCC2)n(-c2ccccc2)c2ccc(O)cc12,240% [may fluoresce violet] (active)
12,Brc1ccccc1C1Nc2cccc3cccc(c23)N1,104% (inactive)
13,O=[N+]([O-])c1ccc(N/N=C/c2ccccc2)cc1,102% (inactive)
14,CC(=O)N1c2ccc(S(=O)(=O)NCCC(=O)N(C)C3CCCCC3)cc2CC1C (stereo not drawn),104% (inactive)
15,CCOc1cc2[nH]c(=O)n(CCC(=O)NCc3ccc(OC)cc3)c(=O)c2cc1OCC,223% [may fluoresce violet] (active)
16,CCC1(C)Cc2c(sc3nnn(CC(=O)Nc4ccc(Cl)cc4)c(=O)c23)CO1 (stereo not drawn),104% (inactive)
17,CCc1ccc2nc(N(CCCN(C)C)C(=O)c3ccc4c(c3)OCCO4)sc2c1,104% (inactive)
18,O=C(Nc1ccc(F)c([N+](=O)[O-])c1)C1CC(=O)N(Cc2ccccc2)C1 (stereo not drawn),101% (inactive)
19,O=C(NCCCn1ccnc1)C1CCCN(S(=O)(=O)c2cc(Cl)ccc2Cl)C1 (stereo not drawn),106% (inactive)
20,CCCCc1c(O)nc2n(c1=O)CCS2,92.6% (inactive)
21,Cc1nn(Cc2ccccc2)c(C)c1NS(=O)(=O)c1ccccc1,111% (inactive)

# Reference: PubChem BioAssay AID2016 (NMMLSC, 2009)
